Source: PubChem BioAssay (National Center for Advancing Translational Sciences (NCATS))
ALOX12 inhib: 12-hLO (ALOX12) enzyme inhibition | purified 12-hLO, xylenol orange hydroperoxide absorbance | Potency, µM (doses to about 57.1 µM), for inactives: top-dose activity change, negative = inhibition, actives largely listed as inhibitors | hit rate 0.12% among 150,000; also: nearly all actives have a fitted effect of over 55% in size
Target sequence (P18054 whole entry, looked up): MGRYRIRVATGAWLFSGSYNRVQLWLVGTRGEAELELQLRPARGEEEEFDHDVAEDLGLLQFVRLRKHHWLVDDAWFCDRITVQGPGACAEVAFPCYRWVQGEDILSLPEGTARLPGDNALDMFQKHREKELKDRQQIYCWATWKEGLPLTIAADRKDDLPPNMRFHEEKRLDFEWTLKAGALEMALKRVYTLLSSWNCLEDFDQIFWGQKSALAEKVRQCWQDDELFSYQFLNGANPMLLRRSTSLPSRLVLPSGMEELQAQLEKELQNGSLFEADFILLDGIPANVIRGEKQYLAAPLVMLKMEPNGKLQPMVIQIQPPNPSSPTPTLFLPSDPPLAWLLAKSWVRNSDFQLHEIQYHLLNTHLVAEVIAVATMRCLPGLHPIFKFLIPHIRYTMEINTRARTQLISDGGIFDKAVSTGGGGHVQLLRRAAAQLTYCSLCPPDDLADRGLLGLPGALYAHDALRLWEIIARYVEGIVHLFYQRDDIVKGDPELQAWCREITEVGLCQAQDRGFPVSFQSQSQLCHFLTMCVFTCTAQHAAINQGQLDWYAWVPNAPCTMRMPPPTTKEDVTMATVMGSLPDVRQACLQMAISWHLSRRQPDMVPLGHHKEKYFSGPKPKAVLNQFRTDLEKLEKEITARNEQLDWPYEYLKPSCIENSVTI
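150 nM 12hLO, 25 mM Hepes pH 7.0 + 0.01% Triton X-100; cpd preinc 15 min RT; 40 uM arachidonic acid, 30 min RT; Fe-XO 30 min; A573/A405 ratio as read-out.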
p53ts 39C tox: p53ts cell cytotoxicity, nonpermissive temperature | H1299-p53A138V viability at 39C, ATP luminescence, 24 h | Potency, µM (top dose mostly 46.1 µM), inactives show at the highest dose activity change, negative = cell killing, usual class: cytotoxic | hit rate 1.5% among 130,000 | AID 902; also: nearly all actives have a fitted effect of over 55% in size
HPGD block: inhibitors of human 15-hydroxyprostaglandin dehydrogenase (HPGD); purified HPGD, NADH fluorescence kinetic, PGE2 substrate; Potency, µM, for the others: at the highest dose activity change, negative = inhibition, most hits filed as inhibitors; hit rate 4.3% among 150,000; active = well fitted inhibition curve with a large enough effect, not every such curve was filed as active; inconclusive = small, poorly fitted or top-dose-only effect, or another doubt; inactive = no such curve, though single readings can be large or run the other way
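NADH formation kinetics: reaction with 30 uM PGE2 and 1 mM NAD+ (final), 20 nM enzyme, Tris-HCl pH 8 with Tween 20, after 15 min compound preincubation at room temperature. Fluorescence change, last versus first of five reads.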
p53ts 32C kill: kills p53ts cells at the permissive temperature; H1299-p53A138V at 32C, ATP luminescence viability, 24 h; Potency, µM (titrated, usually from 46.1 µM), inactives show top-dose activity change, negative = cytotoxicity, usual class: cytotoxic; hit rate 0.93% among 130,000; AID 924;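 also: 0% = DMSO and -100% = full killing by reference compound; nearly all actives have a fitted effect of over 55% in size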
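H1299-p53 A138V cells (temperature-sensitive p53) exposed 24 h to up to 46 uM compound at 32C, where p53 is wild-type in conformation. Viability read as ATP luminescence and normalised to DMSO and 100 uM tamoxifen. AC50 fitted with the Hill equation.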
* = called active by the depositor; ? = inconclusive; . = no result shown; ! = a repeat was not active; [ ] = dose if it differs, or a comment. An excerpt weighted towards active compounds, which were near 4.4% of everything screened. Unless noted, calls follow the shape of the dose curve; as a rule, active = well fitted curve in the direction sought with a large enough effect; inconclusive = small, poorly fitted or top-dose-only effect, or another doubt; inactive = no such curve, though single readings can be large; an effect the other way counts as inactive or inconclusive. Unless noted, % is scaled to controls: 0 for no effect and ±100 for the full control effect; potency is read from the fitted curve at half-maximal effect.

SMILES	ALOX12 inhib	p53ts 39C tox	HPGD block	p53ts 32C kill
COc1ccc(CC(=O)NCc2ccc3c(c2)OCO3)cc1	2%	.	-6%	.
O=C(Nc1ccc(Cl)cc1Cl)c1cc(S(=O)(=O)NCc2ccc3c(c2)OCO3)ccc1F	.	-12%	.	-5%
Cc1nn(C)c(C(=O)NNC(=S)NCc2ccco2)c1Cl	2%	30%	35µM*	1%
CCN(CC)C(=O)CC(c1ccccc1)c1ccco1 (stereo unspecified)	-6%	.	16µM*	.
O=C(Cn1c(=O)c2ccccc2n(CC(=O)Nc2ccc(F)cc2)c1=O)NCCc1ccccc1	.	-2%	.	2%
COc1ccc(/C=C2\CCCC3C2=NC(=S)NC3c2ccc(OC)cc2)cc1 (stereo unspecified)	14µM*	.	?	.
COCCCNC(=O)c1ccc(N(C)S(=O)(=O)c2ccc(OC)cc2)cc1	2%	-2%	1.1µM*	1%
CCOC(=O)C1CCN(S(=O)(=O)c2cc(Br)cc3c2N(C(=O)CC)CC3)CC1	.	26%	.	-1%
COCCNc1cc(-c2ccccc2C)ncn1	.	-5%	.	4%
COc1ccc(CCNC(=O)CCCn2c(=O)c3ccccc3n(CC(=O)Nc3cc(Cl)ccc3C)c2=O)cc1OC	.	13µM*	.	?
Cc1ccc(NC2=C(N3CCCCC3)C(=O)c3ccccc3C2=O)cc1	-13%	.	.	.
Cc1ccccc1NC(=O)Cn1c(=O)oc2cc(Br)ccc21	.	59%	.	12%
COc1ccc(CCNC(=O)c2c(C)oc3ncn(C)c(=O)c23)c(OC)c1	.	-15%	.	2%
C/C(=N\Nc1ccc([N+](=O)[O-])cc1)c1ccc(-n2nncc2C)cc1	-4%	.	8.9µM*	.
Oc1ccc(/C=N/Nc2cccc3cccnc23)c(O)c1	-17%	.	16µM*	.
COc1cccc(CNC(=O)C2CCCN(S(=O)(=O)c3cn(C)cn3)C2)c1 (stereo unspecified)	.	11%	.	-6%
OCC1NCC(O)C(O)C1O (stereo unspecified)	.	.	-10%	.
CC1(C)O[C@H]2OC([C@H](O)CON3C(=O)c4ccccc4C3=O)[C@H](O)[C@H]2O1 (stereo partly specified)	-6%	.	16µM*	.
Cc1cc(=O)[nH]c(SCCOc2ccc(OC(C)C)cc2)n1	-2%	?	18µM*	?
Cc1ccc(N2C(=O)C3C(C2=O)C(C(=O)c2ccc(Cl)cc2)N2CCCC32)cc1 (stereo unspecified)	?	22%	-23%	18%
COc1ccc(NC(=O)c2cc3ccccn3n2)cc1	-4%	7.9µM*	-9%	10µM*
O=C(C1=C[C@@H]2[C@H]3C(=O)N(c4ccc(Cl)cc4)C(=O)[C@H]3[C@@H](C(=O)c3ccc(Cl)cc3)N2C=C1)c1ccccc1	-17%	.	32µM*	.
O=C(O)c1ccc(CSc2n[nH]c(-c3ccco3)n2)cc1	-7%	5%	2.8µM*	-3%
COc1ccccc1Cn1cc(C(=O)c2ccc(Cl)cc2)c(=O)c2ccccc21	.	13µM*	.	?
COc1ccccc1/C=C/c1nc2ccccc2n1C(C)C	.	16µM*	.	?
SMILES	ALOX12 inhib	p53ts 39C tox	HPGD block	p53ts 32C kill
COc1cc(C2Nc3ccccc3C(=O)N2c2ccc3c(c2)OCCO3)ccc1OCC(C)C (stereo unspecified)	-11%	.	?	.
Cc1occc1C(=O)Nc1ccc2c(c1)OCCO2	-1%	?	16µM*	?
Cc1[nH]c2ccccc2c1C(=O)COC(=O)c1c(-c2c(F)cccc2Cl)noc1C	0%	8%	-8%	.
Cc1ccc(NCC(=O)c2ccccc2)cc1Cl	-3%	.	-25%	.
CCOc1ccc(NC(=O)c2cccc(N3CCCS3(=O)=O)c2)cc1	.	-23%	.	-19%
Cc1cc(C)n(S(=O)(=O)c2ccc(C(C)(C)C)cc2)n1	-4%	1%	20µM*	1%
CN(C)c1ccc(/C=N\NC(=O)c2cnc3ccccc3c2)cc1	2%[11.4 µM]	1%[9.22 µM]	-2%	-7%[9.22 µM]
COc1cccc(NC(=O)Cn2c(=O)n(Cc3ccco3)c(=O)c3cc(OC)c(OC)cc32)c1	.	0%	.	-2%
N#Cc1ccc(C(=O)NCc2ccc3c(c2)CCN3C(=O)c2ccc(F)cc2)cc1	.	-29%	.	-2%
CN1CCN(C(c2cccnc2)c2ccc3cccnc3c2O)CC1 (stereo unspecified)	1.6µM*	13µM*	-29%	-25%
CCOC(=O)CSc1nc2c(c(=O)[nH]c(=O)n2C)n1C/C=C(/C)Cl	-2%	8%	20µM*	2%
S=C(NCCSCc1ccc(Cl)cc1Cl)Nc1ccccc1	25µM*	.	-27%	.
CCC(=O)N1CCN(c2ccc(NC(=O)c3ccc(N4CCCC4)c([N+](=O)[O-])c3)cc2)CC1	-2%	.	-4%	.
COc1ccc(NS(=O)(=O)c2cc(Br)cc3c2N(C(=O)C2CC2)CC3)cc1OC	.	19%	.	-1%
CN(c1ccccc1)S(=O)(=O)c1nnc(NC(=O)c2ccccc2)s1	.	-17%	.	-23%
O=C(/C=C\c1ccccc1OC(=O)c1ccccc1F)c1cc2ccccc2o1	-5%	13%	28µM*	2%
Cc1ccc(CCNC(=O)CCSCc2ccccc2F)cc1	.	-17%	.	-5%
Cc1cccc(NC(=O)CCCN2C(=O)c3ccccc3C2=O)n1	2%	.	-6%	.
Cc1nc2ccc(S(=O)(=O)N(CC(=O)Nc3cccc(Cl)c3)Cc3ccccc3)cc2s1	.	-5%	.	4%
COc1cc(OC)c(N(C)C(=O)c2cn(C3CCCC3)c(=O)c3c2c2ccccc2n3C)cc1Cl	.	1%	.	44%
CCc1nc2ccccc2n2c(-c3ccccc3)c3c(=O)n(C)c(=O)n(C)c3c12	.	24%	.	10%
O=C(NCC1CCCO1)c1nc2c(nnn2Cc2ccccc2Cl)c(=O)[nH]1 (stereo unspecified)	0%	-1%	13µM*	-12%
CC(=O)NCCc1c[nH]c2ccc(O)cc12	-2%	2%	11µM*!	-4%
COc1cccc(/C=N/Nc2ncnc3scc(-c4ccccc4)c23)c1O	-11%	.	20µM*	.
CCOC(=O)c1ccc(Nc2cc(C)nc3ncnn23)cc1	1%	0%	-24%	5%
CC/C(C)=N\N=C\c1c(O)n(CC)c2cc(C3=NNC(=O)CC3)ccc12	-3%	5%	32µM*	-5%
C=CCNC(=O)c1sc(=S)n(-c2ccc(C(=O)OCC)cc2)c1N	-21%	1%	16µM*	6%
C/C=C/c1ccc(OCCOc2ccc(C=O)cc2)c(OC)c1	-2%	.	25µM*	.
CCOc1ccc(N2C(=O)CC(N)C2=O)cc1 (stereo unspecified)	0%	1%	40µM*	?
Nc1cc(S(N)(=O)=O)ccc1SSc1ccc(S(N)(=O)=O)cc1N	-28%[11.4 µM]	-16%[9.22 µM]	5µM*	-2%[9.22 µM]
